From the supplement of paper PMC11732987, “Enantioselective OTUD7B fragment discovery through chemoproteomics screening and high-throughput optimisation” (Communications Chemistry, 2025)

Experiments:
Assay in all cases: log2 ratio of Biotin-Ahx-Ub-VS probe labelling (fragment/DMSO); higher = less target engagement (more negative = stronger competition), active = hit call of the paper (q ≤ 0.05, log2 ratio ≤ -1)
Settings in all cases: compound concentration: 200 uM; treatment time: 3 h
USP42 = target: T1, USP42 (UniProt Q9H9J4)
T1 sequence (whole entry): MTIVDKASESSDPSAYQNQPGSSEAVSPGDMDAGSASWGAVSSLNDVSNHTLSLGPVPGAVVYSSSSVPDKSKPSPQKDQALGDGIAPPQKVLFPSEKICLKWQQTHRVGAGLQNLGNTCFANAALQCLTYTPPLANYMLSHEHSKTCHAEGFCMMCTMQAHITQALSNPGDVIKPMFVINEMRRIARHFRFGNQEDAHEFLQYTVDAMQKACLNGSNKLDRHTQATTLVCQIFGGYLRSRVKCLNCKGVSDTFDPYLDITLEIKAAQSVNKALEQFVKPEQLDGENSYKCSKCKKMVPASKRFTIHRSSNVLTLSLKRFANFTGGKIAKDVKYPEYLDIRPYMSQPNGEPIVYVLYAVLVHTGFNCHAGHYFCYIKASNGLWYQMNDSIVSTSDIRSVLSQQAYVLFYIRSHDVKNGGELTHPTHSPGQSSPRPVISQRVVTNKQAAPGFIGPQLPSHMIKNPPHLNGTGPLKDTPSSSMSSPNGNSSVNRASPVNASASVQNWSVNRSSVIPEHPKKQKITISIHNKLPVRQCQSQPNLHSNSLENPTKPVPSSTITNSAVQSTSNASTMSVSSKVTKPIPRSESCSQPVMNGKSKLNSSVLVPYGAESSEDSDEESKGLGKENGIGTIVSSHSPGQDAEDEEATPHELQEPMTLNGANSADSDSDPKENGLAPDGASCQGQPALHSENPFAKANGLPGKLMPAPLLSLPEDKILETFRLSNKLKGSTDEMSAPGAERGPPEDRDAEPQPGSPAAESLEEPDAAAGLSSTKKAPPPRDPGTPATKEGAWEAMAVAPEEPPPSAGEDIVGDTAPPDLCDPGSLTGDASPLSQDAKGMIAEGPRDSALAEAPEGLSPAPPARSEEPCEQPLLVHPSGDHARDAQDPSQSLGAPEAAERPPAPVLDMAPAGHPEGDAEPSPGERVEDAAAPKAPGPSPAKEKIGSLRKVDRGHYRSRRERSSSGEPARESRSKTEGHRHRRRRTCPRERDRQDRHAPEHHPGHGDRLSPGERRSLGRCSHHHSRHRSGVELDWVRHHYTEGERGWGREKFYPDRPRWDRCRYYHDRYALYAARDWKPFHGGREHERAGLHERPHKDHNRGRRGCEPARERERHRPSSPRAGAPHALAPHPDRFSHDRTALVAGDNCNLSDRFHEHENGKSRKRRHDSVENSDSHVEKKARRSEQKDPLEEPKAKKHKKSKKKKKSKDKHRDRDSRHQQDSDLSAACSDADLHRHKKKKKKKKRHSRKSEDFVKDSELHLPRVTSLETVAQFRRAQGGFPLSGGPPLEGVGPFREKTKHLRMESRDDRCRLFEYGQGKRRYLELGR
Method in brief: (§1)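 HEK293T lysate (495 µg per sample, in Tris/CHAPS/IGEPAL buffer with protease inhibitors) was treated in triplicate with fragment at 200 µM or with DMSO for 3 h. It was then treated with Biotin-Ahx-Ub-VS (0.5 µM final) for 1 h. Labelled DUBs were NeutrAvidin-enriched, digested with LysC and trypsin, and run by diaPASEF LC-MS/MS. Spectronaut label-free quantities were global-median-normalised. Values are average log2 ratios fragment/DMSO by unpaired t-test, using proteins with ≥2 unique peptides.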

USP46 = USP46 (UniProt P62068)
USP46, sequence (P62068 whole entry): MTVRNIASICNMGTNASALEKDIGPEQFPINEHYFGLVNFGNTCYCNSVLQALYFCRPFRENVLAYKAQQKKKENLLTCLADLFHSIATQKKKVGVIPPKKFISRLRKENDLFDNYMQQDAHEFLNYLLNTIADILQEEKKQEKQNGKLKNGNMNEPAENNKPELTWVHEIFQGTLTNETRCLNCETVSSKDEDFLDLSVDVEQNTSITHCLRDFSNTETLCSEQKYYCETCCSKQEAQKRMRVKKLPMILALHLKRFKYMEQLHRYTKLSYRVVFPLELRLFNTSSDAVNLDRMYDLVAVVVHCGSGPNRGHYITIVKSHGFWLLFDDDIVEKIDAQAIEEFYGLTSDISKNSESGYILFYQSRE
Method in brief: as §1

USP47 = target: T2, USP47 (UniProt Q96K76)
T2 sequence (whole entry): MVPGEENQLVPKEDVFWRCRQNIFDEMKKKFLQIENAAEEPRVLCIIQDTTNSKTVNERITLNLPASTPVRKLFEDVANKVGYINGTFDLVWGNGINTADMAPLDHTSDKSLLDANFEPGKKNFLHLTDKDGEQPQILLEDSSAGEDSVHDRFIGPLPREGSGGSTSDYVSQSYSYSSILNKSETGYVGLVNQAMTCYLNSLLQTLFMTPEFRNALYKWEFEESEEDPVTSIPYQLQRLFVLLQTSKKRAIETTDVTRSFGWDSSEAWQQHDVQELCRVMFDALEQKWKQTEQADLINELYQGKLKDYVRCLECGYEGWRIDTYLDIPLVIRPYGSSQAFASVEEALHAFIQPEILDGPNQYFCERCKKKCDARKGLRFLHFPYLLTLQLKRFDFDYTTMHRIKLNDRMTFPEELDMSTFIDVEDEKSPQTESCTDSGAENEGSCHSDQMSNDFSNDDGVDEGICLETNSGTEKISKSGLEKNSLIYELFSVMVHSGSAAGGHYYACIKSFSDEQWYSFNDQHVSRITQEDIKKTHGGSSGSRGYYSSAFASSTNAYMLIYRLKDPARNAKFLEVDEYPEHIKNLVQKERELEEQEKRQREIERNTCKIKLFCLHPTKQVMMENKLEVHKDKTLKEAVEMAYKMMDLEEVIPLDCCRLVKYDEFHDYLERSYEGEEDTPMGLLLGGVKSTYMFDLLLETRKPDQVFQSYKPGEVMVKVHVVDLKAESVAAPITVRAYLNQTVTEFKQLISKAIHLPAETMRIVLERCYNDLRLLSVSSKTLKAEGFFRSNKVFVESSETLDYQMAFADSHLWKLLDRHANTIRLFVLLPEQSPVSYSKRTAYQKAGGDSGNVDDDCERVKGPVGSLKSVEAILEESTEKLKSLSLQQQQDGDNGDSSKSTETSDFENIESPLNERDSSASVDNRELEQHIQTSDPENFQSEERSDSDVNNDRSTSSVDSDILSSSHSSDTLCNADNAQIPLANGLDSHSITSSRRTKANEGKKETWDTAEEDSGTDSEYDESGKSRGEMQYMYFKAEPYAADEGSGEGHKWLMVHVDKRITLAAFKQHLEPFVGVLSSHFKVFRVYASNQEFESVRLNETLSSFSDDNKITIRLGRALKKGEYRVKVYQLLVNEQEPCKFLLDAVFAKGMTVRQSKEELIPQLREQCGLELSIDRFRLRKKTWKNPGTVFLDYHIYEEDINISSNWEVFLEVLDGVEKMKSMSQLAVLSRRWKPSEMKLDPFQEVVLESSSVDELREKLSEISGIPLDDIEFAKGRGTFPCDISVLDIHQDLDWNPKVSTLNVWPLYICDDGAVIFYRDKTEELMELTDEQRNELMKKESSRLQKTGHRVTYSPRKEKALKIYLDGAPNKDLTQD
Method in brief: as §1

USP48 = target: T3, USP48 (UniProt Q86UV5)
T3 sequence (whole entry): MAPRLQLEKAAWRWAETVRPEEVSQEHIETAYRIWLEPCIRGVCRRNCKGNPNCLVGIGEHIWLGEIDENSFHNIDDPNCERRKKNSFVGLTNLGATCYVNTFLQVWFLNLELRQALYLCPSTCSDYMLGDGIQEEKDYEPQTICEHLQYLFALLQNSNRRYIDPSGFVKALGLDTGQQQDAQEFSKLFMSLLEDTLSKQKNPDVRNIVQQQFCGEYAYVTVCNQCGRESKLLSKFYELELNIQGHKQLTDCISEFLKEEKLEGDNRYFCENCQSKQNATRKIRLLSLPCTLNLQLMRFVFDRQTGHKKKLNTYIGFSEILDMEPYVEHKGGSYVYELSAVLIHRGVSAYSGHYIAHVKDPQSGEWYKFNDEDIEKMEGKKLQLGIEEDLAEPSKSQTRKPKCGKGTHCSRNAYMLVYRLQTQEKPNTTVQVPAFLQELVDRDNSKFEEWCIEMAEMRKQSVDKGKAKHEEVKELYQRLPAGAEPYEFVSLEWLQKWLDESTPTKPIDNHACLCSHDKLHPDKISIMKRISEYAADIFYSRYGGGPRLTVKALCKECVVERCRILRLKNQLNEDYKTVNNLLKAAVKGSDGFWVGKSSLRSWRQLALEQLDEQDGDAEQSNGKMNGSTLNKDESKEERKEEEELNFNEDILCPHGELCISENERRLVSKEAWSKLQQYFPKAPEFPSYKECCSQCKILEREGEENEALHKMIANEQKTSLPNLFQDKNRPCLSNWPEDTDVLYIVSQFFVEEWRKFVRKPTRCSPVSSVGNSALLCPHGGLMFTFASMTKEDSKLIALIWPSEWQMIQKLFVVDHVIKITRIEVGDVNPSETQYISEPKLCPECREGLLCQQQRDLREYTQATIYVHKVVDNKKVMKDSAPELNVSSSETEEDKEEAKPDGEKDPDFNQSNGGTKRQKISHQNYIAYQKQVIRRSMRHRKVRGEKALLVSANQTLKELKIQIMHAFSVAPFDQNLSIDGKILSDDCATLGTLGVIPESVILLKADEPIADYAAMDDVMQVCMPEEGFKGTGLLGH
Method in brief: as §1

USP5 = target: T4, USP5 (UniProt P45974)
T4 sequence (whole entry): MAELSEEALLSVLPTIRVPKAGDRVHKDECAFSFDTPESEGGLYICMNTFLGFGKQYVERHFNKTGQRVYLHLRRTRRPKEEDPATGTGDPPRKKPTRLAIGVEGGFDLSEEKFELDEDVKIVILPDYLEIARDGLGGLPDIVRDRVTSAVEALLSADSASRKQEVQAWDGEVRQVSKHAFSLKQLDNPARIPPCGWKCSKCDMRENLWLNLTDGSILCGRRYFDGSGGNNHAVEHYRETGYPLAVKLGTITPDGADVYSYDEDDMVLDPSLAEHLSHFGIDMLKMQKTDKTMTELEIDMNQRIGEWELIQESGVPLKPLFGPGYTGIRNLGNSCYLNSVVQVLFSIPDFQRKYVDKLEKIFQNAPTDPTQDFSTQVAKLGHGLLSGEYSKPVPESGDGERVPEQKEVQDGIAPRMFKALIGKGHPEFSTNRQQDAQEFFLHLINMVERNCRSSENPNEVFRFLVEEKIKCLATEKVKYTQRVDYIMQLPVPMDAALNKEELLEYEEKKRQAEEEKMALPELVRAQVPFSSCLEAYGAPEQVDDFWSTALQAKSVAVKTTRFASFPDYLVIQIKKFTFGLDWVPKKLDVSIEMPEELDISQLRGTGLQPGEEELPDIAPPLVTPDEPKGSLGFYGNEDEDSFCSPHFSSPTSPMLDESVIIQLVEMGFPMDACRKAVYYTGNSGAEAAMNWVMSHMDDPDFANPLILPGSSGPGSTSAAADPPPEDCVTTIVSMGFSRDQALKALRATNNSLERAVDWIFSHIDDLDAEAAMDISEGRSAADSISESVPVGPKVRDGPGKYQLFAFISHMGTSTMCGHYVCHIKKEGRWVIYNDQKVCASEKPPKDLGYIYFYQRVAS
Method in brief: as §1

USP54 = USP54 (UniProt Q70EL1)
USP54, sequence (Q70EL1 whole entry): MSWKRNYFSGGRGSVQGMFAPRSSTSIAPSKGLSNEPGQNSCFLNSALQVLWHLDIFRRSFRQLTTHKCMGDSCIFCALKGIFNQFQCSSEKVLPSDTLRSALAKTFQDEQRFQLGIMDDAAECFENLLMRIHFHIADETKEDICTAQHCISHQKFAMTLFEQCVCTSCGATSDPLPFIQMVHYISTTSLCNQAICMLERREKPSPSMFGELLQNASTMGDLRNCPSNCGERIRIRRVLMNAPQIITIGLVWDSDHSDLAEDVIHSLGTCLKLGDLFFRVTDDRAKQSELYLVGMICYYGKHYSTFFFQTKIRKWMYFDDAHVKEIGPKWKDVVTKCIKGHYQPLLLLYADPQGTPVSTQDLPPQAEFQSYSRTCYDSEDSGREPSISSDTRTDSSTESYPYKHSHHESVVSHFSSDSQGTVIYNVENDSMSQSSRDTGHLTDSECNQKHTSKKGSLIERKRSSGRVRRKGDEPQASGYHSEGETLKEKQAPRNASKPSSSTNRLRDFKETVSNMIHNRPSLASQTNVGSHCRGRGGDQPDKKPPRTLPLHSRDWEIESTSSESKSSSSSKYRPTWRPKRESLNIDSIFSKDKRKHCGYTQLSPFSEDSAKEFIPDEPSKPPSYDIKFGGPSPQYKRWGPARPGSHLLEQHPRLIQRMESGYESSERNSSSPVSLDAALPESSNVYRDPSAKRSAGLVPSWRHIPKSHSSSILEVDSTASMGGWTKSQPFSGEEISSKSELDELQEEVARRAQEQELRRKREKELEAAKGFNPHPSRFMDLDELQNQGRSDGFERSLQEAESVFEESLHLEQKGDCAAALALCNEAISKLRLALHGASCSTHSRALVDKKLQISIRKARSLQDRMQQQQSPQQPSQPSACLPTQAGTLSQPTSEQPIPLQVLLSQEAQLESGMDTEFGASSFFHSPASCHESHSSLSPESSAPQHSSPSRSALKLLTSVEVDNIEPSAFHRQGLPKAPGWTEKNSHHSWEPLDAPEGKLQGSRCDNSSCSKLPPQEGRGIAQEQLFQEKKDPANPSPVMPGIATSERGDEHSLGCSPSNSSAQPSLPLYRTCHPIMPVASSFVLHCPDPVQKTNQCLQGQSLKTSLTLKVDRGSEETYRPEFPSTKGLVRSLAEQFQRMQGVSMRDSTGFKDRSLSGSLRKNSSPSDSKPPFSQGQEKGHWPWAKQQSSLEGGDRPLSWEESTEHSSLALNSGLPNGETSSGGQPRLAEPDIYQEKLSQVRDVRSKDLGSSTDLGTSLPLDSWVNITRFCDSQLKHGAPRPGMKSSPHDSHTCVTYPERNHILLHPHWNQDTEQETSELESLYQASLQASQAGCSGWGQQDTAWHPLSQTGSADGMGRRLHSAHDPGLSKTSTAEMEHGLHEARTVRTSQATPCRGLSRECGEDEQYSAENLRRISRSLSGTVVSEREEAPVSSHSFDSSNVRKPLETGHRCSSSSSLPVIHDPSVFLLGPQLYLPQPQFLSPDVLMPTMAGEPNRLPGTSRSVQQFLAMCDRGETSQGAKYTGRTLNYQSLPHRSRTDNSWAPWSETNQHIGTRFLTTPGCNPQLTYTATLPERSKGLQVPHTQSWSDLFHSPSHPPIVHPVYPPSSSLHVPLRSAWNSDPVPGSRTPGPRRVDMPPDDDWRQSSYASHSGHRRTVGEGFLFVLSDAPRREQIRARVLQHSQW
Method in brief: as §1

USP7 = USP7 (UniProt Q93009)
USP7, sequence (Q93009 whole entry, looked up): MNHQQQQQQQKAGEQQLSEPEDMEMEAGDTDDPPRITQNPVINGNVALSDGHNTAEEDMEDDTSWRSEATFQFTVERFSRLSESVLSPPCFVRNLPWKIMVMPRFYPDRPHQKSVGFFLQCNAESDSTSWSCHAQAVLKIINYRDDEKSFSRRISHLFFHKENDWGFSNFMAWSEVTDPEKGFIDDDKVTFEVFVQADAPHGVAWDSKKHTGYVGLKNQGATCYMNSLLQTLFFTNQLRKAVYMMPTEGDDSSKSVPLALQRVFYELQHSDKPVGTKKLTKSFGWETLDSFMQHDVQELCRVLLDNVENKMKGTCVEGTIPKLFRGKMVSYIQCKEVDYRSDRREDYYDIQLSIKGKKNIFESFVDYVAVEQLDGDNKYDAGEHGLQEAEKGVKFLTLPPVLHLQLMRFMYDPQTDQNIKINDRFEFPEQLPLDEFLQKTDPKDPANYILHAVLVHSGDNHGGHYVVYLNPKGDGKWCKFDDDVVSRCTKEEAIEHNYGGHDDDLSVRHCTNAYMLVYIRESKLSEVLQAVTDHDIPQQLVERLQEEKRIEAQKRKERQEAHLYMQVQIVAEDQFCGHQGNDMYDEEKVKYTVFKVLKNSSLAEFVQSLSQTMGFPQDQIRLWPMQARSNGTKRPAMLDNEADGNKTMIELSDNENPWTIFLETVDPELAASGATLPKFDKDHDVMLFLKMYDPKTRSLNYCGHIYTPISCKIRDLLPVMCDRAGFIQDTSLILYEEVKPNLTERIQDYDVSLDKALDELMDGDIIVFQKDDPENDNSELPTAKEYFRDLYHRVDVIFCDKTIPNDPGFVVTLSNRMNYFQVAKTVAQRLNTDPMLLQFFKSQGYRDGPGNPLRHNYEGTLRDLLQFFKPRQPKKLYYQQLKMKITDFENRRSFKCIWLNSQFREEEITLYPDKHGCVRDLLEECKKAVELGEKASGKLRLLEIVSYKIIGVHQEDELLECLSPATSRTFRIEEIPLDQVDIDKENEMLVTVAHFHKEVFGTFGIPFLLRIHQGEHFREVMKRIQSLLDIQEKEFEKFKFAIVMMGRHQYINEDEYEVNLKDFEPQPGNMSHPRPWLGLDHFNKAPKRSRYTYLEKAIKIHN
Method in brief: as §1

USP8 = target: T5, USP8 (UniProt P40818)
T5 sequence (whole entry): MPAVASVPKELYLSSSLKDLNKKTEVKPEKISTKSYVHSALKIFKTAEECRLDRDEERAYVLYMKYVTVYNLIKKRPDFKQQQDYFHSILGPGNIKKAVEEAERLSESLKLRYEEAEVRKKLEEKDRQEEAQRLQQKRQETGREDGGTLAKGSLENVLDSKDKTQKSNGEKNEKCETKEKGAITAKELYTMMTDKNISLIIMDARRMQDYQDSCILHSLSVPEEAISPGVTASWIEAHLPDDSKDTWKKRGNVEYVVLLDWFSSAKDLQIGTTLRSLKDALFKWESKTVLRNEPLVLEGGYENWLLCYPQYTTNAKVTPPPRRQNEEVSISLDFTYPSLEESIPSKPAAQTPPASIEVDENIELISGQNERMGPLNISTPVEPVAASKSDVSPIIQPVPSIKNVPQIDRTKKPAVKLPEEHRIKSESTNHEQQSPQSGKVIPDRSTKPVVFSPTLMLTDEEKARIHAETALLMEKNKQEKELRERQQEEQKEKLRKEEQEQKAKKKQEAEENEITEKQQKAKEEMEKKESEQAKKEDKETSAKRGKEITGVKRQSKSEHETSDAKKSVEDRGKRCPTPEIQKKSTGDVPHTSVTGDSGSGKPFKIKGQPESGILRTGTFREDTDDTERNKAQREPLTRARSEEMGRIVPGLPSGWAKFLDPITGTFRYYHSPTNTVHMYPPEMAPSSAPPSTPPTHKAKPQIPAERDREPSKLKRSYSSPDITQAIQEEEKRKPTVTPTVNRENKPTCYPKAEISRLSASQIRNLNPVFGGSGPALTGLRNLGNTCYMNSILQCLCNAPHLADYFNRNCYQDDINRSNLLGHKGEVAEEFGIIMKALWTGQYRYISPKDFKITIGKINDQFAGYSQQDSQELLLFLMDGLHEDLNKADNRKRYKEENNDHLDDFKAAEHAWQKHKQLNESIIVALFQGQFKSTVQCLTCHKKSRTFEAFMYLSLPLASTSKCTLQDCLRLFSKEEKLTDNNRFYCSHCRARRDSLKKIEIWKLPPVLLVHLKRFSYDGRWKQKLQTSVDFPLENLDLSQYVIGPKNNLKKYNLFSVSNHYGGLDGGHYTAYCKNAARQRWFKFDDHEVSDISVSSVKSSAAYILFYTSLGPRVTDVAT
Method in brief: as §1

USP9X = USP9X (UniProt Q93008)
Method in brief: as §1

UniProt O00487 = target: UniProt O00487
UniProt O00487, sequence (O00487 whole entry): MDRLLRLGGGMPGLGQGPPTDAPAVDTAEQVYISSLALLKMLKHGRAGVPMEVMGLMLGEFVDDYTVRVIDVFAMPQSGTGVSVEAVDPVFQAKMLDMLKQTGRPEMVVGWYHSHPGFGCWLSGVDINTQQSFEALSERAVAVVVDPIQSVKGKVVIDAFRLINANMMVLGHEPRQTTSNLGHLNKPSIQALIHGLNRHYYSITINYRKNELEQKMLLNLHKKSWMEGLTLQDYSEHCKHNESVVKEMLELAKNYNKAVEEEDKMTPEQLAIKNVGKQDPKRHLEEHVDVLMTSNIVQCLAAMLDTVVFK
Method in brief: as §1

Measured: log2 ratio of Biotin-Ahx-Ub-VS probe labelling

O=C(CCl)NCc1cccc(N2CCCC2=O)c1
inactive: USP42 -0.175 | USP46 0.179 | USP47 0.109 | USP48 -0.0848 | USP5 0.238 | USP54 0.342 | USP7 -0.0593 | USP8 -0.147 | USP9X -0.272 | UniProt O00487 0.135
